# Source: PubChem BioAssay
# SKKanGAS inh – inhibitors of SKKanGAS S. pyogenes growth in kanamycin (SK-promoter or general growth effect); BacTiter-Glo, 6 h; inhibition, % at 7.5 µM; actives 1.3% (n = 300,000);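 active = mean replicate score, as percent of positive control median, at least 50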;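 note: strain carries kanamycin resistance gene driven by streptokinase promoter and grows in 40 µg/ml kanamycin; loss of luminescence reflects streptokinase promoter inhibition or plain growth inhibition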
# tim10-1 inh – tim10-1 yeast growth inhibition. S. cerevisiae tim10-1 ts strain growth, BacTiter-Glo, 24 h. inhibition, % at 20 µM. actives 2.2% (n = 330,000);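 active = inhibition of at least 40%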;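 note: mutant grown at 25 °C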
# NLRP3 yeast inh – inhibitors of NALP3 inflammasome in yeast; Yeast reconstituted NLRP3/ASC/caspase-1, beta-gal luminescence, 24 h; inhibition, % at 10 µM; actives 0.39% (n = 330,000); AID 2825;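 active = inhibition of 50% or more; inactive = inhibition below 50%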
# tim23-1 inh – inhibits growth of tim23-1 mutant yeast; inhibition, % at 20 µM; S. cerevisiae tim23-1 growth, BacTiter-Glo luminescence, 24 h; AID 463212; actives 1.3% (n = 330,000);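 active = growth inhibition of the mutant yeast at or above 50%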;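 note: temperature-sensitive mutant grown at 25 °C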
# TIM10 inh – growth inhibitors of TIM10 yeast strain; S. cerevisiae TIM10 strain growth, BacTiter-Glo luminescence, 24 h; actives 1.4% (n = 330,000); inhibition, % at 10 µM;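 active = inhibition of 40% or more at the single tested concentration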;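 note: wild-type TIM10 isogenic control strain grown at permissive 25 °C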
# PfHsp90 yeast 2 – reduces growth (ATP signal) of yeast expressing P. falciparum Hsp90; S. cerevisiae expressing PfHsp90, BacTiter-Glo ATP, 48 h; yeast lacking PDR1 and PDR3 efflux regulators; inhibition, % at 9.4 µM; AID 504621; actives 0.32% (n = 310,000);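 active = every replicate shows inhibition above about 80%, whatever the replicate mean, limit read from the data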
# tim23-1 conf – confirmation of tim23-1 mutant yeast growth inhibitors; shares compounds with tim23-1 inh; S. cerevisiae tim23-1 growth, BacTiter-Glo luminescence, 24 h; inhibition, % at 20 µM; actives 83% (n = 4,400); AID 463218;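 active = inhibition above about 39% in either of two replicate wells at 20 µM, limit read from the data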;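 note: temperature-sensitive tim23-1 mutant grown at 25 °C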
# Numbers stand for hits; - = inactive; . = not tested or not shown; ! = not active in a repeat. An excerpt weighted towards active compounds, which were near 4.6% of everything screened.
SMILES,SKKanGAS inh,tim10-1 inh,NLRP3 yeast inh,tim23-1 inh,TIM10 inh,PfHsp90 yeast 2,tim23-1 conf
CCN1C(=O)/C(=C/N(C)C)c2ccccc21,-,-,-,-,-,.,.
O=C1NC(c2cccc(Br)c2)=N/C1=C\c1ccco1,-,-,-,56.0,-,-,-
c1ccc(-n2nc3c(ccc4cnnc43)[nH]2)cc1,-,-,-,53,-,-,50
CCN1CCN(Cc2ccc(NC(=O)c3ccc(C)c(NC(=O)c4ccno4)c3)cc2C(F)(F)F)CC1,-,-,-,-,-,-,.
O=C(NC(=S)NCc1ccco1)c1cccc(Cl)c1,-,-,-,56.5,-,-,47.2
CCN1C(=O)[C@H]2[C@@H](c3ccc(-c4ccc5c(c4)OCO5)cc3)N3CCC[C@@]3(C(=O)OC)[C@H]2C1=O,-,-,-,-,-,-,.
Cc1occc1C(=O)N/N=C/C(Br)=C/c1ccccc1,-,-,-,55,-,-,75
O=Cc1cc2cc3c(cc2nc1Cl)OCCO3,-,-,-,73,-,.,52
O=c1c(Cl)nc2cc(Cl)ccc2n1CCNc1ncc(C(F)(F)F)cc1Cl,-,-,-,62,-,-,-
O=C(N/N=C/c1cc(Br)cc(Br)c1O)c1cccc(N2CCCC2=O)c1,87.7,-,-,50.8,-,-,55.7
O=C/C=C/c1coc2ccc3ccccc3c2c1=O,-,-,-,-,-,.,.
O=S(=O)(c1ccc(Cl)cc1)N1CCC(O)(CN2CCN(Cc3ccccc3)CC2)CC1,-,-,-,-,-,-,.
COc1ccc(OCc2nnnn2-c2ccccc2)cc1,-,-,-,-,-,-,.
O=C(NCCc1c[nH]c2ccccc12)/C(=C\c1ccco1)NC(=O)c1ccco1,-,-,-,94.2,-,-,-
C=CCOC(=O)C1=C(C)OC(N)=C(C#N)C1c1c(C)nn(-c2ccccc2)c1Cl (stereo not given),.,-,-,-,-,-,.
CCC(=O)CN(Cc1cc(OC)ccc1OC)S(=O)(=O)c1ccccc1Br,.,-,.,58,-,-,-
COc1ccc(-c2cc(-c3ccccc3O)[nH]n2)cc1,-,-,-,69,-,-,62
C/C(=C\C(=O)c1ccc(C)cc1)Nc1cccc(O)c1,-,-,-,51,-,-,-
Cc1ccc(S(=O)(=O)Oc2ccccc2-c2ccccc2)cc1,.,.,.,.,.,-,.
CCC(C)n1cnc2c(c1=O)c1nc3ccccc3nc1n2Cc1ccc(OC)cc1 (stereo not given),-,-,-,53.1,-,-,52.2
CC(C)(C)CC(=O)NC(=S)Nc1ccccc1C(F)(F)F,-,-,-,50.9,-,-,-
COc1ccc2nc(NC(=O)c3cc(C)oc3C)sc2c1,-,-,-,-,-,-,.
NC(N)=N/N=C/c1ccc(OCc2ccccc2Cl)cc1,-,-,-,59,-,-,44
COC(=O)c1c(-c2ccc(S(C)(=O)=O)cc2)sc2ccc(OC)cc12,.,-,-,51.8,-,.,42.8
O=C(OCn1nnc2ccccc2c1=O)c1cccc(S(=O)(=O)N2CCOCC2)c1,.,-,-,-,-,-,.
SMILES,SKKanGAS inh,tim10-1 inh,NLRP3 yeast inh,tim23-1 inh,TIM10 inh,PfHsp90 yeast 2,tim23-1 conf
Clc1ccccc1-c1ccc2ncnc(NCc3cccs3)c2c1,.,-,-,54.2,-,-,-
CCCc1nc2sc3ccccc3c(=O)c2c(=O)n1Cc1ccc(OC)cc1,-,-,-,52,-,.,45
Cc1ccc(C(=O)OCC(=O)N2C(C)CCCC2C)cc1S(=O)(=O)N1CCOCC1 (stereo not given),-,-,-,-,-,.,.
CCC(=O)N1CCN(c2ccccc2NC(=S)NC(=O)c2cccc([N+](=O)[O-])c2)CC1,-,-,-,-,-,-,.
COc1cccc(C(=O)O/N=C(\N)CS(=O)(=O)c2ccccc2)c1,-,-,-,-,-,-,.
CCC(=O)OC1(C(C)=O)CCC2C3CCC4=CC(=O)CCC4(C)C3CCC21C (stereo not given),.,.,.,.,.,-,.
CCN(CC)S(=O)(=O)c1ccc(C(=O)OCn2nnc3ccccc3c2=O)cc1,-,-,-,70,-,-,56
O=S(=O)(CCN1CCN(c2ccccc2O)CC1)c1cc(Cl)ccc1Cl,.,-,-,50,-,-,-
Cc1ccc(O)c(C(=O)c2cnc3c(c2)CN(C)C(=O)N3)c1,-,-,-,-,-,-,.
O=C(COC(=O)COc1ccc(Cl)cc1)NCCNC(=O)COC(=O)COc1ccc(Cl)cc1,-,-,-,93,-,-,-
COc1ccc(NC(=S)NC(NC(=O)c2ccccc2Cl)C(Cl)(Cl)Cl)c([N+](=O)[O-])c1 (stereo not given),-,-,-,-,-,-,.
O=[N+]([O-])c1ccc(Cl)c(/C=N/n2c(-c3ccncc3)n[nH]c2=S)c1,-,-,-,-,-,-,.
CCCCn1c(N)c(N(CCOC)C(=O)C2CCN(c3ncnc4sc(C)c(C)c34)CC2)c(=O)[nH]c1=O,-,-,-,53,-,.,47
COc1ccccc1NC(=S)NC(=O)CC(C)C,-,-,-,51,-,-,-
O=C(COC(=O)/C=C/c1ccc(S(=O)(=O)N2CCOCC2)cc1)Nc1ccccc1F,.,-,-,-,-,.,.
Cn1c(=O)cc(SCC(=O)NCCC2=CCCCC2)c2cc(Cl)ccc21,-,-,-,-,-,.,.
CCOC(=O)c1ccc(NC(=O)c2nc[nH]c2C(=O)N[C@@H](C)C(=O)OC(C)(C)C)cc1,-,-,-,-,-,-,.
COc1ccc(/C=C(\C#N)C(=O)OCC(=O)Nc2ccc(-c3nc4ccc(C)cc4s3)cc2)cc1,-,-,-,-,-,-,.
CCOC(=O)c1cnc2ccc(OC)cc2c1NCc1ccccc1,-,-,-,-,-,-,.
CCCCCOc1ccc(C(=O)NCC2(c3ccccc3)CCOCC2)cc1,-,-,-,51,-,-,46
O=C(c1ccccc1NS(=O)(=O)c1ccc([N+](=O)[O-])cc1[N+](=O)[O-])N1O[C@@H]2C=C[C@H]1C2,.,-,.,53,-,-,-
CCCCCCn1c(=O)c(-c2ccccc2)c(O)c2ccccc21,-,-,-,50,-,.,44
CCCCNC(=O)C(C1CCCCC1)N(CCN(C)C)C(=O)CCCN1C(=O)NC(c2ccc(-c3ccccc3)cc2)C(C(=O)OCc2ccccc2)=C1C (stereo not given),.,-,.,51,-,.,-
O=C1c2ccccc2NC(c2ccc(-c3ccc(C(F)(F)F)cc3)o2)N1O (stereo not given),.,-,-,65,-,101,59
Brc1ccc(OCc2nnnn2-c2ccccc2)cc1,-,-,-,52,-,-,39
SMILES,SKKanGAS inh,tim10-1 inh,NLRP3 yeast inh,tim23-1 inh,TIM10 inh,PfHsp90 yeast 2,tim23-1 conf
COc1ccc(NS(=O)(=O)c2cc(C(=O)NNC(=O)c3ccncc3)ccc2OC)c(OC)c1,.,-,-,-,-,.,.
Cc1ccc(NC(=O)c2ccc(Cl)c(NC(=O)c3cccs3)c2)cc1,-,-,-,66.3,-,-,66.2
CCOc1ccc(NC(=S)N2CCCN(Cc3cc(C)ccc3C)C2)cc1,-,-,-,-,-,-,.
CN(c1ccc(O)cc1)S(=O)(=O)c1ccc2ccccc2c1,-,-,-,51,-,-,45
O=C(CCNC(=O)c1ccco1)Nc1ccc(SC(F)F)cc1,-,-,-,-,-,-,.
Cc1cc(C)n(-c2nc(NC(C)C)nc(NC(C)C)n2)n1,-,-,-,-,-,-,.
